Compound activity (PubChem BioAssay)
Cav32 inh: Cav3.2 calcium influx blockers – cell-based, Fluo-4 calcium fluorescence, FDSS, MLSMR library, primary screen | Voltage-dependent T-type calcium channel subunit alpha-1H (Homo sapiens), O95180 | Cav3.2-expressing cells; stronger effect = lower value | B-score at 10 µM | 4% of 100,000 active;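 active = single-dose well whose peak fluorescence ratio is a statistical outlier from its plate by either plate-standardised score or position-corrected B-score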
CYP2C19 activ: human CYP2C19 activators, primary screen, biochemical, luminescence | Cytochrome P450 2C19 (Homo sapiens), P33261 | recombinant CYP2C19, luciferin-H EGE luminescence; stronger effect = higher value; 0 = fully inhibited enzyme, 1 = untreated enzyme | activation factor at 5 µM | 96,000 tested, under 10 active;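 active = activation factor of at least 2 at 5 µM in the primary screen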;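 also: 0 = wells with 2.5 mM tranylcypromine and 1 = vehicle-only wells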
Target sequence (P33261 whole entry, looked up): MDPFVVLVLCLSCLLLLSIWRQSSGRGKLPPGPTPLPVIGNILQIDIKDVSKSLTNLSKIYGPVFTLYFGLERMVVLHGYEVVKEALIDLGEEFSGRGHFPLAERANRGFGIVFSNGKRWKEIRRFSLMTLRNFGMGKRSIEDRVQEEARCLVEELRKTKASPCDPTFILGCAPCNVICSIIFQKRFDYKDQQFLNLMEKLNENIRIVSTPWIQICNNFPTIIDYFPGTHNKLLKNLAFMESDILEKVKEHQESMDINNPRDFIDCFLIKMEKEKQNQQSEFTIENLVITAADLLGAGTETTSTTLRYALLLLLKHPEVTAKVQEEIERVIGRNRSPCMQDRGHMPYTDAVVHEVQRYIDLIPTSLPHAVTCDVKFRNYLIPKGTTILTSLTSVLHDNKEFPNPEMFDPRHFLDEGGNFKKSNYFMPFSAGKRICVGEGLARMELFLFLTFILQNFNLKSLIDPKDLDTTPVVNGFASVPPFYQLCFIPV
CYP2C9 act: human CYP2C9 activators, primary screen, biochemical, luminescence | Cytochrome P450 2C9 (Homo sapiens), P11712 | recombinant CYP2C9, luciferin-H conversion; stronger effect = higher value; factor 1 = untreated enzyme, 0 = blocked | activation factor at 5 µM | 1.4% of 96,000 active | AID 1024, 2008;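 active = activation factor of 2 or more for CYP2C9 at a 5 µM dose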;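 also: 0 = sulfaphenazole-blocked wells and 1 = vehicle-only wells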
CYP2C19 inh: blockers of cytochrome P450 2C19 activity – biochemical, luminescence, ADME assay, primary screen; inhibition, % at 5 µM; 21% of 96,000 active; P33261; CYP2C19 Supersomes, luciferin-H EGE luminescence, 30 min;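 active = CYP2C19 inhibition above a set limit at 5 µM in the primary screen, cut at about 50% in these data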;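 also: plate controls were negative control wells for no effect and 2.5 mM tranylcypromine positive control for full effect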
CYP2C9 inhib: blockers of cytochrome P450 2C9 activity – biochemical, luminescence, ADME assay, primary screen; P11712; CYP2C9 Supersomes, luciferin-H conversion; inhibition, % at 5 µM; 20% of 96,000 active;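 active = blocking of liver enzyme CYP2C9 beyond about 50% at 5 µM, limit read from the data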
* marks the source's active call; other numbers are inactive results. Rows were chosen to be rich in hits. Some 27% of all compounds tested hit in one or more screens of this group.

How did CC(C)NC(=O)c1cc2cc(Br)ccc2oc1=O do in these assays?
Cav32 inh: 0.99; CYP2C19 activ: 0.4; CYP2C9 act: 0.5; CYP2C19 inh: 61*; CYP2C9 inhib: 50*

What do the screens show for `O=C1Nc2ccccc2C12Nc1ccccc1-c1nc3ccccc3n12` (stereo not given)?
Cav32 inh: -4.8*

How did COc1ccccc1C(=O)NC(CCSC)C(=O)NCC(c1ccco1)N(C)C (stereo not given) do in these assays?
Cav32 inh: 0.04; CYP2C19 activ: 0.3; CYP2C9 act: 0.3; CYP2C19 inh: 69*; CYP2C9 inhib: 67*

What do the screens show for `CCCS(=O)(=O)N1CCN(C(=O)COc2ccccc2)CC1`?
Cav32 inh: 0.14; CYP2C19 activ: 0.4; CYP2C9 act: 0.8; CYP2C19 inh: 59*; CYP2C9 inhib: 15

Results for COC(=O)[C@H](CCSC)NC(=O)Nc1ccc(C)cc1C ?
Cav32 inh: 0.021; CYP2C19 activ: 0.5; CYP2C9 act: 0.8; CYP2C19 inh: 52*; CYP2C9 inhib: 24

How did O=C(CCn1cnc2ccccc2c1=O)Nc1ccc2c(c1)OCCO2 do in these assays?
Cav32 inh: 0.84; CYP2C19 activ: 0.5; CYP2C9 act: 0.5; CYP2C19 inh: 53*; CYP2C9 inhib: 53*

How did O=C(CSc1nc2ccccc2n1-c1ccccc1)NCC1CCCO1 (stereo not given) do in these assays?
Cav32 inh: 0.31; CYP2C19 activ: 0; CYP2C9 act: 0.3; CYP2C19 inh: 96*; CYP2C9 inhib: 72*

How did Cc1cccc(NC(=O)CN2C(=O)NC(Cc3ccccc3)C2=O)c1 (stereo not given) do in these assays?
Cav32 inh: -1.7; CYP2C19 activ: 0.5; CYP2C9 act: 0.4; CYP2C19 inh: 47; CYP2C9 inhib: 60*

How did O=C(CSc1nnc(-c2cccnc2)n1Cc1ccco1)c1ccc2ccccc2c1 do in these assays?
Cav32 inh: 0.85; CYP2C19 activ: 0.8; CYP2C9 act: 0.5; CYP2C19 inh: 24; CYP2C9 inhib: 48

What do the screens show for `CCN(CC)C(=O)CSc1nnc(COc2ccccc2)n1CC`?
Cav32 inh: 0.46; CYP2C19 activ: 0.7; CYP2C9 act: 0.9; CYP2C19 inh: 28; CYP2C9 inhib: 14

How did CCOC(=O)COc1ccccc1-c1ccno1 do in these assays?
Cav32 inh: 0.19; CYP2C19 activ: 0.6; CYP2C9 act: 0.9; CYP2C19 inh: 39; CYP2C9 inhib: 11

How did O=C(NCCOc1ccccc1)c1n[nH]c(=O)c2ccccc12 do in these assays?
Cav32 inh: 0.47; CYP2C19 activ: 0.9; CYP2C9 act: 0.9; CYP2C19 inh: 6; CYP2C9 inhib: 11

How did N=c1c(C(=O)NCc2ccc(F)cc2)cc2c(=O)n3ccccc3nc2n1Cc1cccnc1 do in these assays?
Cav32 inh: -0.46; CYP2C19 activ: 0.9; CYP2C9 act: 0.8; CYP2C19 inh: 7; CYP2C9 inhib: 20

What do the screens show for `CN(C)CCNC(=O)c1cc2cc(Br)ccc2oc1=O`?
Cav32 inh: 0.039; CYP2C19 activ: 0.8; CYP2C9 act: 0.6; CYP2C19 inh: 18; CYP2C9 inhib: 44

How did CC(C)COc1nc2ccccc2c(=O)n1OCC(=O)O do in these assays?
CYP2C19 activ: 0.6; CYP2C9 act: 0.8; CYP2C19 inh: 41; CYP2C9 inhib: 22

Results for O=C(CN1CCC(n2nnc3cc(F)ccc32)CC1)NC1CCCCC1 ?
Cav32 inh: 3.1; CYP2C19 activ: 0.4; CYP2C9 act: 0.4; CYP2C19 inh: 58*; CYP2C9 inhib: 60*

What do the screens show for `Cc1cccc(OCCCSc2nc3ccc(C)cc3[nH]2)c1`?
Cav32 inh: -4.6*; CYP2C19 activ: 0.1; CYP2C9 act: 0.2; CYP2C19 inh: 86*; CYP2C9 inhib: 78*

Results for Cc1cc(C)cc(SCc2noc(C(=O)NCCN(C)C)c2C(=O)NCCN(C)C)c1 ?
Cav32 inh: 0.52

Results for Cc1ccc(C(=O)Nc2ccc3c(c2)OCO3)cc1 ?
Cav32 inh: 0.48; CYP2C19 activ: 0.6; CYP2C9 act: 0.7; CYP2C19 inh: 38; CYP2C9 inhib: 27

Results for COc1ccc(C(OC(=O)c2cccs2)C(=O)NCC2CCCO2)cc1 (stereo not given) ?
Cav32 inh: 2.4; CYP2C19 activ: 0.4; CYP2C9 act: 0.6; CYP2C19 inh: 63*; CYP2C9 inhib: 42

What do the screens show for `CCN(CC(=O)Nc1c(C(=O)OC)[nH]c2ccc(C)cc12)c1ccc2c(c1)OCO2`?
Cav32 inh: 0.42; CYP2C19 activ: 0.8; CYP2C9 act: 0.4; CYP2C19 inh: 23; CYP2C9 inhib: 62*

How did CCn1c(COc2ccccc2)nnc1SCC(=O)Nc1cc(C)ccc1OC do in these assays?
Cav32 inh: -1.3; CYP2C19 activ: 0.5; CYP2C9 act: 2.1*; CYP2C19 inh: 46; CYP2C9 inhib: -108

Results for CCCC(=O)Nc1ccc(C(=O)Nc2cc(C(F)(F)F)ccc2Cl)cc1 ?
Cav32 inh: 0.24; CYP2C19 activ: 0.9; CYP2C9 act: 1.5; CYP2C19 inh: 10; CYP2C9 inhib: -48

What do the screens show for `COc1ccc(C(CC(=O)N2CCN(c3ccccc3)CC2)c2c(OC)cc(OC)c3c(-c4ccccc4)cc(=O)oc23)cc1` (stereo not given)?
Cav32 inh: -1.8

What do the screens show for `O=C(CSc1ccc2ccccc2n1)N1CCC(c2noc3ccc(F)cc23)CC1`?
Cav32 inh: -6.5*

Results for Cc1cc(C)n2nc(SCc3ncc(-c4ccccc4)o3)nc2n1 ?
Cav32 inh: -1.2; CYP2C19 activ: 0.1; CYP2C9 act: 0.8; CYP2C19 inh: 86*; CYP2C9 inhib: 19

What do the screens show for `CCOC(=O)c1c(C)[nH]c(C)c1C(=O)COC(=O)c1ccc(S(=O)(=O)N(CC)CC)cc1`?
Cav32 inh: -0.5; CYP2C19 activ: 0.2; CYP2C9 act: 0; CYP2C19 inh: 84*; CYP2C9 inhib: 97*

What do the screens show for `COC(=O)C1N2C(=O)[C@@H](NC(=O)COc3ccccc3)[C@H]2SC1(C)C` (stereo not given in full)?
Cav32 inh: 0.36

What do the screens show for `Cc1ccc(-c2noc(CN3CCCCC3)n2)cc1`?
Cav32 inh: 0.23; CYP2C19 activ: 0.6; CYP2C9 act: 1.3; CYP2C19 inh: 38; CYP2C9 inhib: -26

Results for C=CCOc1ccc(C2C(C#N)=C(N)N(Nc3ccccc3)C3=C2C(=O)CCC3)cc1OC (stereo not given) ?
Cav32 inh: -0.92; CYP2C19 activ: 0.9; CYP2C9 act: 0.3; CYP2C19 inh: 14; CYP2C9 inhib: 70*

How did CCn1cnc2c1c(=O)n(Cc1nnc3n1-c1ccccc1SC3)c(=O)n2Cc1ccccc1 do in these assays?
Cav32 inh: 1.4; CYP2C19 activ: 0.7; CYP2C9 act: 0.8; CYP2C19 inh: 28; CYP2C9 inhib: 25

What do the screens show for `COC(=O)CSc1nc(N)nc(C)c1Br`?
Cav32 inh: 0.25; CYP2C19 activ: 1; CYP2C9 act: 1.1; CYP2C19 inh: -4; CYP2C9 inhib: -7

Results for CC(=O)N1CCc2cc(Br)cc(S(=O)(=O)N3CCN(C(=O)c4ccco4)CC3)c21 ?
Cav32 inh: 0.18; CYP2C19 activ: 0.7; CYP2C9 act: 0.4; CYP2C19 inh: 28; CYP2C9 inhib: 59*
